This is a sample that favours compounds with a hit; in the whole collection about 11% have one here.
HCV inhibitor: qHTS Assay for Inhibitors of Hepatitis C Virus (HCV); AID 651820, 2012; Huh7.5.1 HCVcc-Cre infection, luciferase reporter, 44 h; Potency, µM (titrated, usually from 41.8 µM), usual class: inhibitors; hit rate 3.4% among 340,000
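Infectious HCV cell culture screen: compound-treated cells (1,000/well, pre-plated 4 h) are infected with HCVcc-Cre at roughly 0.5 moi and grown 44 h. Infection is quantified by luciferase signal after 15 min substrate incubation at room temperature.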
Pf growth 48h: Primary qHTS for delayed death inhibitors of the malarial parasite plastid, 48 hour incubation. P. falciparum luciferase growth in erythrocytes, 48 h. hit rate 5.9% among 310,000. Potency, µM (series often up to 28.7 µM), hits mostly inhibitors. AID 504832, 2011
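Here the parasites carry a stable luciferase gene and grow inside erythrocytes in Albumax-based RPMI medium with compound for one erythrocytic cycle. Activity is scored as loss of luminescent signal.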
VACV Venus inh: qHTS for Stage-Specific Inhibitors of Vaccinia Orthopoxvirus: Venus Reporter Primary qHTS; Vaccinia virus Venus reporter expression, fluorescence; Potency, µM (highest dose often 36.5 µM), most hits filed as inhibitors; hit rate 0.46% among 330,000; calls by dose curve; tested in A549 cells; further: nearly all actives have a fitted effect of over 30% in size
Pf growth 96h: Primary qHTS for delayed death inhibitors of the malarial parasite plastid, 96 hour incubation; AID 504834, 2011; P. falciparum luciferase reporter growth, 96 h; hit rate 6.9% among 320,000; Potency, µM (titrated, usually from 28.7 µM), most hits filed as inhibitors
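Two parasite generations (96 h, 37 C, 5% CO2) of compound exposure in infected erythrocytes (0.05% parasitemia, 2% hematocrit). Luciferase-reporter P. falciparum; decreased luminescence indicates inhibited growth, aimed at apicoplast-acting delayed death.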
NS1 function inh: qHTS Assay for Inhibitors of Influenza NS1 Protein Function | Potency, µM (titrated, usually from 46.1 µM) | hit rate 0.4% among 270,000 | AID 2326, 2010; calls by dose curve; further: actives are rising curves; nearly all actives have a fitted effect of over 50% in size
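S. cerevisiae expressing influenza A NS1, grown in glucose, washed, then diluted 1:100 into pH 6.0 -URA galactose medium with 23 nl compound. Growth recovery read as OD600; NS1-free strain serves as control.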
VACV mCherry inh: qHTS for Stage-Specific Inhibitors of Vaccinia Orthopoxvirus: mCherry Reporter Primary qHTS; Vaccinia virus mCherry reporter infection, fluorescence; Potency, µM (highest dose often 36.5 µM), actives largely listed as inhibitors; hit rate 0.63% among 310,000; AID 720579, 2013; calls by dose curve; tested in A549 cells; further: nearly all actives have a fitted effect of over 35% in size
Numbers stand for hits; . = inactive; ? = inconclusive; / = no result shown; [ ] = remark or other dose. Unless noted, the call rests on the fitted dose curve; in most records, active means well fitted inhibition curve with a large enough effect; inconclusive means small, poorly fitted or top-dose-only effect, or another doubt; inactive means no such curve, though single readings can be large or run the other way.

SMILES | HCV inhibitor | Pf growth 48h | VACV Venus inh | Pf growth 96h | NS1 function inh | VACV mCherry inh
COc1ccccc1/C=C/CN1CCCC(CCC(=O)NCc2ccc(F)c(F)c2)C1 (configuration not stated) | ? | ? | . | . | . | .
COc1ccccc1OCCn1c(C)c(C=O)c2ccccc21 | . | ? | / | ? | . | /
COc1ccc2c(c1OC)C(=O)N1N=C(c3ccc(O)cc3)CC21 (configuration not stated) | . | 1.3µM | . | . | . | /
Cc1ccc(OCC(O)Cn2c(=N)n(CCN3CCOCC3)c3ccccc32)cc1 (configuration not stated) | . | ? | . | . | . | .
O=C(Nc1cccc(S(=O)(=O)N2CCOCC2)c1)c1cn(-c2ccccc2)nc1-c1ccc(F)cc1 | ? | . | . | . | . | .
CCC(CO)Oc1cc(NCc2cccc(F)c2)c2ncn(C(C)C)c2c1 (configuration not stated) | ? | / | . | / | / | ?
CCOc1ccccc1N(C(=O)c1snc(C(N)=O)c1N)C(C(=O)NCc1ccccc1)c1ccc(O)cc1 (configuration not stated) | ? | 12µM | . | ? | . | .
C=C[C@@H]1c2cccc(C)c2N(S(=O)(=O)c2ccc(C)cc2)[C@H](c2ccc(OC(C)=O)cc2)C1(C#N)C#N | ? | / | . | / | / | .
CC(NC(=O)c1ccco1)C1COc2ccccc2O1 (configuration not stated) | . | / | . | 10.4µM | . | /
COc1cccc(CNc2ccc(F)c(Cl)c2)c1O | . | ? | / | . | . | /
COC(=O)c1ccc2[nH]c3cccc(/C(=C/c4ccccc4)c4ccccc4)c3c2c1 | ? | ? | . | 3.7µM | . | .
CCCCCOC(=O)c1[nH]c2c(c1C)C(=O)CC(c1ccco1)C2 (configuration not stated) | ? | 0.66µM | ? | . | . | ?
CCC(=O)c1cc(F)c(N2CCN(S(=O)(=O)c3ccc(C)cc3)CC2)cc1C | 13µM | ? | . | 10µM | . | .
COc1ccc2c(c1OC)C(=O)N1N=C(c3ccc(Br)cc3)CC21 (configuration not stated) | . | ? | . | . | . | .
COc1cccc(NC(=O)CN(C)C(=O)c2cccnc2Nc2cccc(C(F)(F)F)c2)c1 | ? | 9.28µM | / | ? | / | /
N#CC(=C1C=C(Br)C(=NO)C=C1Cl)c1ccc(Cl)cc1 | / | / | . | / | / | .
O=C(c1cc2ccccc2cc1O)N1CCN(c2cccc(Cl)c2)CC1 | . | ? | . | 11.7µM | / | .
Cc1nc(SCC(=O)Nc2c(C)nn(C)c2C)c2cnn(-c3ccccc3)c2n1 | ? | . | / | . | . | /
C[C@H](NC(=O)c1nc[nH]c1C(=O)NCCCCCNC(=O)OC(C)(C)C)C(=O)OC(C)(C)C | 11.2µM | ? | . | ? | . | .
O=C(c1ccc(CS(=O)(=O)c2ccccc2)o1)N1CCOCC1 | . | / | . | 12µM | . | .
CCOC(=O)c1cnc(-n2nc(C)cc2C)nc1Nc1ccc2c(c1)OCO2 | / | . | / | 15µM | . | /
COc1ccc(-c2nc3c(c(=O)c4ccccc4n3C)c(=O)n2Cc2ccccc2)cc1 | ? | . | . | 2.94µM | . | .
CCC(CO)Oc1cc(NCc2ccc(O)cc2)c2ncn(C(C)C)c2c1 (configuration not stated) | . | / | . | / | / | ?
COc1ccc(-c2c(C(C)=O)c(C)nc3sc4c(=O)[nH]nnc4c23)cc1 | . | . | . | . | . | .
CCC(=O)O[C@@]1(C(=O)CCl)C(C)CC2C3CCC4=CC(=O)C=C[C@@]4(C)[C@]3(F)C(O)C[C@]21C (some centres not stated) | / | 6.7µM | / | 3.4µM | / | /
SMILES | HCV inhibitor | Pf growth 48h | VACV Venus inh | Pf growth 96h | NS1 function inh | VACV mCherry inh
NS(=O)(=O)c1ccc(N=Nc2c(O)ccc3ccccc23)cc1 | . | . | . | .[5.75 µM] | . | .
CCn1nc(C)c(CN2CCC(C(=O)Nc3cccc(-c4cccc(F)c4)c3)CC2)c1C | ? | 10µM | / | . | . | /
COc1ccc(OCC(O)Cn2c(=N)n(CCN3CCCCC3)c3ccccc32)cc1 (configuration not stated) | ? | 4.7µM | . | ? | . | .
Cc1noc(C)c1COc1ccccc1C(=O)NCCOc1ccccc1F | ? | . | / | . | / | /
CCN(CC)C(=O)CSc1nc2ccc(NC(=O)CSc3nccn3C)cc2s1 | ? | 8.3µM | ? | ? | ? | ?
CCOc1ccccc1Nc1cc(-c2ccccc2)nc(C)n1 | / | / | . | / | / | .
COc1ccc(NC(=O)c2cc(C)no2)cc1OC | . | . | . | ? | . | .
CC(Nc1nc(-c2ccccc2)nc2ccccc12)c1ccccc1 (configuration not stated) | . | ? | ? | . | . | .
COc1ccc(CCNC2=C(Cl)C(=O)N(CCc3ccccc3)C2=O)cc1OC | 13µM | / | . | ? | . | .
CC(C)CCNC(=O)C12CN(Cc3ccccc3)CC1C(c1cccc([N+](=O)[O-])c1)=NO2 (configuration not stated) | . | ? | . | ? | . | .
COc1ccc(CNC(=O)C(=O)c2cn(CC(=O)N3CCCC3)c3ccccc23)cc1 | / | . | . | ? | . | .
CN1C(=O)NC(c2ccccc2)C2=C1CN(Cc1ccco1)C2=O (configuration not stated) | . | . | . | . | . | .
CCOc1ccccc1CNC(=O)C1CCCN(c2nn3c(=O)cc(C)nc3s2)C1 (configuration not stated) | . | ? | . | 15µM | . | .
CC(C)n1c(NCc2ccc(Cl)cc2)nc2ccccc21 | . | . | . | . | . | .
COC(=O)c1[nH]c2ccccc2c1NC(=O)/C=C/c1ccc2c(c1)OCO2 | . | . | . | . | . | .
CC(C)c1ccc(N(CC(=O)NCc2ccco2)C(=O)CCC(=O)Nc2ccccn2)cc1 | ? | . | . | 0.74µM | . | .
O=[N+]([O-])c1cc(S(=O)(=O)NCCCN2CCOCC2)ccc1Cl | 10µM | . | . | . | . | .
CN1/C(=C\C=Nc2cc(S(=O)(=O)N3CCOCC3)ccc2N2CCOCC2)C(C)(C)c2ccccc21 | . | . | . | 8.28µM | . | .
CCN(CC)C(=O)CN(c1ccc(C)cc1)S(=O)(=O)c1ccc(SC)cc1 | . | ? | / | / | . | /
Cc1cc(/C=C2\NC(=O)N(Cc3ccc(Cl)cc3)C2=O)c(C)n1C | . | 9.28µM | . | ? | . | .
CCN(CC)S(=O)(=O)c1cc(NC(=O)C2CCN(c3ncnc4sc(C)c(C)c34)CC2)ccc1Cl | 6.3µM | 12µM | ? | 5.2µM | / | ?
C[C@]12CC[C@H](OC(=O)CCC(=O)O)CC1=CCC1C2CC[C@@]2(C)C1CC[C@@H]2N (some centres not stated) | . | / | . | / | / | .
O=c1c2c(nc3n1CCCCC3)sc1c(O)c(Br)ccc12 | . | . | / | / | . | /
CC(C)c1nc2sc3c(NCc4ccccc4)ncnc3c2c2c1COC(C)(C)C2 | . | / | . | 9.3µM | . | /
CC[C@H](CO)Nc1nc(Nc2cccc(Cl)c2)c2ncn(C(C)C)c2n1 | ? | 12µM | 10µM | 5.2µM | . | ?
Cc1c(N=C2NN=C(c3c[nH]c4ccccc34)CS2)c(=O)n(-c2ccccc2)n1C | . | 4.1µM | .[7.34 µM] | ? | . | .[7.34 µM]
COc1cccc(C(=O)Nc2ccc(NC(=O)C(C)(C)C)cn2)c1 | ? | . | . | ? | . | .
COc1ccc(C(C)(C)C)cc1NC(=O)CN1C(=O)C(=O)N(Cc2ccco2)C1=O | . | ? | / | ? | / | /
CCC(c1n[nH]c(=S)n1-c1ccccc1)N(C)C (configuration not stated) | . | . | . | . | . | .
